From PubChem BioAssay (NCI)
This is part of a sample that, as a whole, favours compounds with a hit. Of some 83,000 tested, about 20% had one in any assay.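 Treatment: one concentration, 48 hours, 96-well format. Scoring: percent growth, with anything below 10 considered active.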 The source made the active and inactive calls.

What was measured:
Experiment in all cases: NCI-60 one-dose screen, 48 h (100 = growth as untreated, 0 = no growth, -100 = all killed)
Details in all cases: 10 µM unless noted
DU-145 prostate = tested on: DU-145 prostate
K-562 leukemia = tested on: K-562 leukemia
MALME-3M melanoma = tested on: MALME-3M melanoma
MDA-MB-231 breast = tested on: MDA-MB-231 breast
RXF 393 renal = tested on: RXF 393 renal
SF-268 CNS = tested on: SF-268 CNS
SF-295 CNS = tested on: SF-295 CNS
SF-539 CNS = tested on: SF-539 CNS
UACC-257 melanoma = tested on: UACC-257 melanoma
M14 melanoma = tested on: M14 melanoma
HCT-15 colon = tested on: HCT-15 colon
HT29 colon = tested on: HT29 colon
SNB-75 CNS = tested on: SNB-75 CNS
SNB-19 CNS = tested on: SNB-19 CNS
U251 CNS = tested on: U251 CNS
PC-3 prostate = tested on: PC-3 prostate
SK-MEL-5 melanoma = tested on: SK-MEL-5 melanoma
UACC-62 melanoma = tested on: UACC-62 melanoma
LOX IMVI melanoma = tested on: LOX IMVI melanoma
SK-MEL-28 melanoma = tested on: SK-MEL-28 melanoma

Measured: growth

CC(C)(C)OC(=O)Nc1ccc2c(c1)C(NC(=O)Nc1cccc(C#N)c1)CC(C)(C)O2 (stereo not given)
inactive: DU-145 prostate 71.6% | K-562 leukemia 23.3% | MALME-3M melanoma 39% | MDA-MB-231 breast 68.8% | RXF 393 renal 72.4% | SF-268 CNS 53.4% | SF-295 CNS 31.9% | SF-539 CNS 66.8% | UACC-257 melanoma 27.2% | M14 melanoma 47.5% | HCT-15 colon 34.2% | HT29 colon 55% | SNB-75 CNS 71.8% | SNB-19 CNS 52.4% | U251 CNS 32.7% | PC-3 prostate 30.5% | UACC-62 melanoma 34.6% | LOX IMVI melanoma 26.9% | SK-MEL-28 melanoma 74.7%
active: SK-MEL-5 melanoma -5.57%

O=[N+]([O-])c1ccc(C2CC(c3ccccc3)=Nc3ccccc3S2)cc1 (stereo not given)
inactive: DU-145 prostate 107% | K-562 leukemia 32.4% | MALME-3M melanoma 107% | MDA-MB-231 breast 101% | RXF 393 renal 116% | SF-268 CNS 98% | SF-295 CNS 119% | SF-539 CNS 101% | UACC-257 melanoma 108% | M14 melanoma 104% | HCT-15 colon 97.6% | HT29 colon 97.4% | SNB-75 CNS 57.2% | SNB-19 CNS 85.8% | U251 CNS 62.5% | PC-3 prostate 88.1% | SK-MEL-5 melanoma 87.5% | UACC-62 melanoma 84.7% | LOX IMVI melanoma 64.3% | SK-MEL-28 melanoma 116%

O=C(Nc1ccc(-n2cc(-c3ccncc3)c(-c3ccc(Cl)c(O)c3)n2)cc1)N1CCOCC1
inactive: DU-145 prostate 109% | K-562 leukemia 89.9% | MALME-3M melanoma 92.1% | MDA-MB-231 breast 105% | RXF 393 renal 135% | SF-268 CNS 99.9% | SF-295 CNS 96.4% | SF-539 CNS 92.7% | UACC-257 melanoma 109% | M14 melanoma 97% | HCT-15 colon 102% | HT29 colon 98.1% | SNB-75 CNS 93.3% | SNB-19 CNS 103% | U251 CNS 96.9% | PC-3 prostate 87.4% | SK-MEL-5 melanoma 99.1% | UACC-62 melanoma 101% | LOX IMVI melanoma 98% | SK-MEL-28 melanoma 100%

NS(=O)(=O)c1cnccc1Oc1cccc2cccnc12
inactive: DU-145 prostate 108% | K-562 leukemia 82.4% | MALME-3M melanoma 96% | MDA-MB-231 breast 102% | RXF 393 renal 104% | SF-268 CNS 101% | SF-295 CNS 120% | SF-539 CNS 88.3% | UACC-257 melanoma 114% | M14 melanoma 98.8% | HCT-15 colon 90.5% | HT29 colon 107% | SNB-75 CNS 89.6% | SNB-19 CNS 99.6% | U251 CNS 102% | PC-3 prostate 95.9% | SK-MEL-5 melanoma 106% | UACC-62 melanoma 104% | LOX IMVI melanoma 96% | SK-MEL-28 melanoma 109%

O=c1ssc(Cl)c1-c1ccccc1
inactive: DU-145 prostate 113% | K-562 leukemia 102% | MALME-3M melanoma 100% | MDA-MB-231 breast 97% | RXF 393 renal 86.7% | SF-268 CNS 134% | SF-295 CNS 102% | SF-539 CNS 90.7% | UACC-257 melanoma 91.3% | M14 melanoma 96.7% | HCT-15 colon 101% | HT29 colon 103% | SNB-75 CNS 90.5% | SNB-19 CNS 111% | U251 CNS 104% | PC-3 prostate 79.5% | SK-MEL-5 melanoma 97.1% | UACC-62 melanoma 95.4% | LOX IMVI melanoma 92.5% | SK-MEL-28 melanoma 100%

COc1ccc(-c2csc(C3=C(O)CN(CCCN4CCCC4=O)C3=N)n2)cc1OC
inactive: DU-145 prostate 103% | K-562 leukemia 88.9% | MALME-3M melanoma 129% | MDA-MB-231 breast 79.6% | RXF 393 renal 78.3% | SF-268 CNS 121% | SF-295 CNS 92% | SF-539 CNS 90.1% | UACC-257 melanoma 97.2% | M14 melanoma 122% | HCT-15 colon 94% | HT29 colon 114% | SNB-75 CNS 106% | SNB-19 CNS 93.8% | U251 CNS 99% | PC-3 prostate 83.5% | SK-MEL-5 melanoma 89.2% | UACC-62 melanoma 103% | LOX IMVI melanoma 93.5% | SK-MEL-28 melanoma 124%

Cc1ccc(-c2cc(-c3ccccc3C)[nH]c(=O)c2C#N)s1
inactive: DU-145 prostate 104% | K-562 leukemia 85.6% | MALME-3M melanoma 111% | MDA-MB-231 breast 84.8% | RXF 393 renal 92% | SF-268 CNS 95.8% | SF-295 CNS 99.2% | SF-539 CNS 91.5% | UACC-257 melanoma 107% | M14 melanoma 109% | HCT-15 colon 90.5% | HT29 colon 122% | SNB-75 CNS 71.6% | SNB-19 CNS 88.5% | U251 CNS 91.2% | PC-3 prostate 85.6% | SK-MEL-5 melanoma 89.8% | UACC-62 melanoma 75.5% | LOX IMVI melanoma 82.8% | SK-MEL-28 melanoma 110%

Cc1ccc(NCCN(C)C)c2c(=O)c3ccccc3sc12
inactive: DU-145 prostate 23.8% | K-562 leukemia 21.3% | MALME-3M melanoma 76.4% | MDA-MB-231 breast 24.3% | SF-268 CNS 17.1% | SF-295 CNS 29.4% | SF-539 CNS 30.8% | SNB-75 CNS 41.2% | SNB-19 CNS 20.2% | U251 CNS 10.8% | PC-3 prostate 36.2%
active: RXF 393 renal 2.41% | UACC-257 melanoma 1.5% | M14 melanoma 5.06% | HCT-15 colon 6.89% | HT29 colon -38.3% | SK-MEL-5 melanoma -73.6% | UACC-62 melanoma -5.6% | LOX IMVI melanoma -41.6% | SK-MEL-28 melanoma 2.84%
